{"source": "PubChem BioAssay (NCI)", "test": "NCI Yeast Anticancer Drug Screen. Data for the rad18 strain (AID 177)", "settings": "S. cerevisiae rad18 mutant growth inhibition, stronger effect = higher value", "protocol": "Growth inhibition of yeast strains with defined genetic alterations is measured as a screen for potential anti-cancer activity. Selected strains with alterations in DNA damage repair or cell cycle control were exposed to compounds and growth inhibition was measured relative to vehicle treated controls. The strain used in this assay is rad18", "note": "This is part of a sample that, as a whole, favours compounds with a hit. Of some 79,000 tested, about 15% had one in any assay. Values without a mark were called inactive. Calls of active or inactive are those of the source. Cut-off read from the data, not from the text of the source: active = growth inhibition above about 70%; inactive = the rest.", "data": [{"molecule": "O=c1c(Br)cc2c(-c3ccccc3)c3cc(Br)c(O)c(Br)c3oc-2c1Br", "values": [{"measurement": "growth inhibition", "setting": "at 1.2 µM", "result": -8, "unit": "%"}, {"measurement": "growth inhibition", "setting": "at 3.7 µM", "result": 9, "unit": "%"}, {"measurement": "growth inhibition", "setting": "at 11.0 µM", "result": 1, "unit": "%"}, {"measurement": "growth inhibition", "setting": "at 33.0 µM", "result": -2, "unit": "%"}, {"measurement": "growth inhibition", "setting": "at 100.0 µM", "result": -10, "unit": "%"}]}, {"molecule": "Cn1c(COc2ccc(/C=N/NC(=O)CCC(=O)N/N=C/c3ccc(OCc4c[n+]5ccccc5n4C)cc3)cc2)c[n+]2ccccc12", "values": [{"measurement": "growth inhibition", "setting": "at 1.2 µM", "result": 2, "unit": "%"}, {"measurement": "growth inhibition", "setting": "at 3.7 µM", "result": 3, "unit": "%"}, {"measurement": "growth inhibition", "setting": "at 11.0 µM", "result": 28, "unit": "%"}, {"measurement": "growth inhibition", "setting": "at 33.0 µM", "result": 9, "unit": "%"}, {"measurement": "growth inhibition", "setting": "at 100.0 µM", "result": "98% (active)"}]}, {"molecule": "O=S(=O)(Oc1c(Cl)cc(Cl)cc1Cl)c1ccccc1", "values": [{"measurement": "growth inhibition", "setting": "at 1.2 µM", "result": -3, "unit": "%"}, {"measurement": "growth inhibition", "setting": "at 3.7 µM", "result": 4, "unit": "%"}, {"measurement": "growth inhibition", "setting": "at 11.0 µM", "result": 12, "unit": "%"}, {"measurement": "growth inhibition", "setting": "at 33.0 µM", "result": 19, "unit": "%"}, {"measurement": "growth inhibition", "setting": "at 100.0 µM", "result": 30, "unit": "%"}]}, {"molecule": "C[n+]1c(-c2ccc(NC(=O)c3ccc(C(=O)Nc4ccc(-c5cn6ccccc6[n+]5C)cc4)cc3)cc2)cn2ccccc21", "values": [{"measurement": "growth inhibition", "setting": "at 1.2 µM", "result": 4, "unit": "%"}, {"measurement": "growth inhibition", "setting": "at 3.7 µM", "result": 2, "unit": "%"}, {"measurement": "growth inhibition", "setting": "at 11.0 µM", "result": 24, "unit": "%"}, {"measurement": "growth inhibition", "setting": "at 33.0 µM", "result": "81% (active)"}, {"measurement": "growth inhibition", "setting": "at 100.0 µM", "result": "92% (active)"}]}, {"molecule": "CCCCCCCCCCCCOC1C(COCCN2CCCC2)OC2OC(C)(C)OC21", "note": "(stereo not given)", "values": [{"measurement": "growth inhibition", "setting": "at 1.2 µM", "result": 37, "unit": "%"}, {"measurement": "growth inhibition", "setting": "at 3.7 µM", "result": 27, "unit": "%"}, {"measurement": "growth inhibition", "setting": "at 11.0 µM", "result": "97% (active)"}, {"measurement": "growth inhibition", "setting": "at 33.0 µM", "result": "98% (active)"}, {"measurement": "growth inhibition", "setting": "at 100.0 µM", "result": "97% (active)"}]}, {"molecule": "CCOC(=O)C1=C(C)NC(C)=C(C(=O)OCC)C1c1cccc([N+](=O)[O-])c1", "values": [{"measurement": "growth inhibition", "setting": "at 1.2 µM", "result": 5, "unit": "%"}, {"measurement": "growth inhibition", "setting": "at 3.7 µM", "result": 32, "unit": "%"}, {"measurement": "growth inhibition", "setting": "at 11.0 µM", "result": 33, "unit": "%"}, {"measurement": "growth inhibition", "setting": "at 33.0 µM", "result": 60, "unit": "%"}, {"measurement": "growth inhibition", "setting": "at 100.0 µM", "result": "83% (active)"}]}, {"molecule": "Nc1nc(Nc2ccccc2)nc(Nc2ccccc2)n1", "values": [{"measurement": "growth inhibition", "setting": "at 1.2 µM", "result": -1, "unit": "%"}, {"measurement": "growth inhibition", "setting": "at 3.7 µM", "result": 5, "unit": "%"}, {"measurement": "growth inhibition", "setting": "at 11.0 µM", "result": 2, "unit": "%"}, {"measurement": "growth inhibition", "setting": "at 33.0 µM", "result": 31, "unit": "%"}, {"measurement": "growth inhibition", "setting": "at 100.0 µM", "result": "96% (active)"}]}, {"molecule": "CCCCCCC(CCl)c1sc(-c2csc(CCNC(=O)OC(C)(C)C)n2)nc1C(=O)OC", "note": "(stereo not given)", "values": [{"measurement": "growth inhibition", "setting": "at 1.2 µM", "result": -2, "unit": "%"}, {"measurement": "growth inhibition", "setting": "at 3.7 µM", "result": 2, "unit": "%"}, {"measurement": "growth inhibition", "setting": "at 11.0 µM", "result": 16, "unit": "%"}, {"measurement": "growth inhibition", "setting": "at 33.0 µM", "result": 65, "unit": "%"}, {"measurement": "growth inhibition", "setting": "at 100.0 µM", "result": "96% (active)"}]}]}
